Shown are actives, neighbours in structure and some others; about 6.2% of the full set was active somewhere.
ATXN2 expr inh: ATXN2 expression inhibition; HEK-293 ATXN2-luciferase reporter, luminescence, 24 h; Potency, µM (series often up to 57 µM), without a hit: at the highest dose activity change, negative = inhibition, most hits filed as inhibitors; actives 0.72% (n = 360,000); further: on the % scale 0 is the no-effect control and ±100 the full control effect; nearly all actives have a fitted effect of over 55% in size
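ATXN2-luciferase reporter cells (luciferase flanked by upstream and downstream ATXN2 gene portions) were treated 24 h at 37 °C with compounds at up to 57 uM. SteadyGlo luminescence gave expression; GF-AFC fluorescence gave viability.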
HT1080 IDH1KD tx: kills HT-1080 cells with IDH1 knockdown; HT-1080 IDH1 knockdown viability, ATP luminescence, 48 h; Potency, µM (highest dose often 46.1 µM), inactives show at the top dose activity, negative = toxicity, hits mostly cytotoxic; actives 2% (n = 360,000); AID 686971;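 further: 0% = DMSO wells and -100% = cell-free medium wells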
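In this qHTS, HT-1080 cells depleted of IDH1 are exposed for 48 h at 37 °C to compound titrations. Toxicity is scored from CellTiter-Glo luminescence, with DMSO as full viability and medium alone as none.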
KB-V1 MDR tox: kills drug-selected multidrug resistant KB-V1 cells. Potency, µM (series often up to 46.1 µM), usual class: cytotoxic. KB-V1 MDR cells viability, CellTiter-Glo, 72 h. AID 1347076. actives 3.4% (n = 400,000); further: on the % scale 0 is the no-effect control and ±100 the full control effect; nearly all actives have a fitted effect of over 60% in size
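Luminescent ATP read-out (CellTiter-Glo, 10 min) measures survival of drug-selected KB-V1 MDR cells after 72 h, 37 degrees C compound exposure. Medium: phenol-red-free DMEM, 10% FBS. Values from fitted concentration-response curves.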
KB-3-1 cytotox: kills parental KB-3-1 adenocarcinoma cells; KB-3-1 viability, CellTiter-Glo ATP luminescence, 72 h; Potency, µM (titrated, usually from 46.1 µM), hits mostly cytotoxic; actives 1.4% (n = 400,000); AID 1347075; further: on the % scale 0 is the no-effect control and ±100 the full control effect; nearly all actives have a fitted effect of over 60% in size
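Cells are dispensed, compounds pinned in, plates held at 37 °C for 72 h, then CellTiter-Glo is added and luminescence read after 10 minutes. Cell line: parental KB-3-1 in phenol-red-free DMEM, 10% FBS.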
S2 tox: viability counter-screen for ATXN expression inhibitors; actives 0.49% (n = 400,000); Potency, µM (series often up to 56.7 µM), most hits filed as cytotoxic; S2 cells (HEK-293 line with an ATXN2-luciferase reporter) viability, CellTiter-Fluor protease fluorescence, 24 h; further: nearly all actives have a fitted effect of over 40% in size
HT1080-NT tox: kills 2HG-producing HT-1080-NT fibrosarcoma cells; Potency, µM (top dose mostly 46.1 µM), for inactives: top-dose activity, negative = less viability, usual class: cytotoxic; HT-1080-NT fibrosarcoma viability, CellTiter-Glo ATP luminescence, 48 h; AID 686970; actives 1.6% (n = 360,000);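 further: NT is the 2HG producing partner of a matched IDH1 knockdown line; 0% = DMSO-treated cells and -100% = media-only wells without cells; nearly all actives have a fitted effect of over 55% in size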
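Viability of the 2HG-overproducing fibrosarcoma line after 48 hours of compound exposure at 37 degrees C was determined by luminescence with CellTiter-Glo, and concentration-effect curves were then fitted and categorized.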
Starred values were filed as active, the others as inactive; i = inactive; ? = inconclusive; . = no result given. The call rests on the fitted dose curve; in most records, active means well fitted curve in the direction sought with a large enough effect; inconclusive means small, poorly fitted or top-dose-only effect, or another doubt; inactive means no such curve, though single readings can be large; an effect the other way counts as inactive or inconclusive. Potency means the concentration at half of the fitted maximal effect.

SMILES | ATXN2 expr inh | HT1080 IDH1KD tx | KB-V1 MDR tox | KB-3-1 cytotox | S2 tox | HT1080-NT tox
Cn1c(=O)cc(OCCCC(=O)NC2CCCC2)c2ccccc21 | 110% | -27% | 15µM* | i | i | ?
Cc1cnc(NC(=O)CC(C)c2ccccc2)s1 (stereo not given) | -4% | ? | ? | 21µM* | i | ?
O=C(NC(c1ccc(Cl)cc1)c1cc(Cl)c2cccnc2c1O)c1cccnc1 (stereo not given) | ? | 3.3µM* | ? | ? | i | ?
COc1cc(OC)cc(C(=O)Nc2nc(-c3nnn(-c4ccc(F)c(Cl)c4)c3C)ns2)c1 | . | . | i | i | . | .
COc1ccc(CN2C(=O)C(C)Nc3ncnc(N4CCOCC4)c32)cc1 (stereo not given) | 1% | 15µM* | 18µM* | ? | i | ?
Cc1ccc(C)c(N/C(N)=N/c2nc(C)cc(C)n2)c1 | -20% | -11% | 16µM* | i | i | 5%
COc1cc(NC(=O)c2cc(S(=O)(=O)N3CCC(C)CC3)cn2C)cc(OC)c1OC | 8% | . | i | i | i | .
CCOC(=O)CN(C(=O)CN1CCC(n2nnc3cc(C)ccc32)CC1)c1ccccc1 | -4% | -16% | i | i | i | -14%
Brc1ccc2ncnc(Nc3ccc(N4CCOCC4)cc3)c2c1 | 30% | -27% | 2.9µM* | ? | i | -25%
Cn1cnc([N+](=O)[O-])c1Sc1nc(N)nc2c1ncn2C1CC(O)C(CO)O1 (stereo not given) | -35% | 1.3µM* | 5.2µM* | 3.7µM* | ? | 2.3µM*
CC(C)C(=O)Nc1cccc(C(F)(F)F)c1 | 11% | . | . | . | i | .
CSc1nc2ccccc2cc1/C=C(\C#N)c1cccc(Cl)c1 | -16% | 4.6µM* | ? | 21µM* | i | 4.6µM*
Cc1cc(SCC(=O)c2cccs2)nc2c(C)cccc12 | 9% | -9% | ? | i | i | 4%
C#CCNC(=O)C[C@@H]1C[C@@]2(C(=O)OC)CC(C)(C)CC=C2N(Cc2ccco2)C1=O | . | 7% | ? | i | . | 8%
O=C(Nc1ncc2c(n1)CC(c1ccccc1)CC2=O)c1ccco1 (stereo not given) | 8% | 5% | i | i | i | -7%
CC(C)c1nc2ccc(C(=O)Nc3ccccc3F)cc2o1 | . | . | i | ? | . | .
Cc1cnc(-n2ncc(C(=O)NCc3ccncc3)c2C(C)C)nc1-c1ccc(F)cc1 | . | . | . | . | i | .
CSc1cccc(NC(=O)C2CCCN(c3ncnc4c3nc3n4CCCCC3)C2)c1 (stereo not given) | ? | 5% | 15µM* | ? | i | 2%
CC1=C(C(=O)N(C(C)C)C(C)C)CC(CC(=O)NC2CC2)C(=O)N1Cc1ccc(C(C)(C)C)cc1 (stereo not given) | -20% | 2% | ? | i | i | -7%
COc1cccc(-c2nn(-c3ccc(C)cc3)cc2C(=O)NCC(c2cccs2)N2CCOCC2)c1 (stereo not given) | 0% | -9% | i | i | i | -6%
Cc1cc(NC(=O)CC2CCCC2)n(-c2nc3ccccc3[nH]2)n1 | -30% | 18µM* | 18µM* | ? | ? | ?
COC(=O)c1ccc2c(c1)C(C)(C)C(/C=C/c1ccc(O)cc1)=[N+]2C | 3.2µM* | 2.8µM* | 6.3µM* | ? | 7.9µM* | 5µM*
CCn1c(=S)[nH]c2sc3c(c2c1=O)CCCC3 | . | ? | i | i | i | -20%
CN(Cc1ccccc1)Cc1nc2c(c(=O)n(C)c(=O)n2C)n1CCCc1ccccc1 | 0% | 21% | 16µM* | i | i | 14%
Cc1cccc(NC(=S)NC2CCN(Cc3ccccc3)CC2)c1C | -14% | -3% | i | i | i | -3%
SMILES | ATXN2 expr inh | HT1080 IDH1KD tx | KB-V1 MDR tox | KB-3-1 cytotox | S2 tox | HT1080-NT tox
Cc1cc(Cl)ccc1OCC(=O)NCC1Cc2cc(-c3cnccn3)ccc2O1 (stereo not given) | . | . | . | . | i | .
Cc1nc2cccnc2n1-c1cccc(C(=O)N2CCN(c3ccc(Cl)cc3)CC2)c1 | . | . | i | 12µM* | . | .
COc1ccc(N/C(N)=N/c2nc(CSc3nnc(C)s3)cc(=O)[nH]2)cc1 | -31% | 2.6µM* | i | 5.2µM* | ? | 3.3µM*
COc1cccc(C2CC(=O)N3CN(c4ccccc4F)CSC3=C2C#N)c1 (stereo not given) | 9% | -1% | i | i | i | 6%
c1ccc2c(Nc3ccc4c(c3)OCCO4)c3c(nc2c1)CCCC3 | . | ? | ? | i | i | 16µM*
CC[C@H](C)[C@@H](CN[C@H](CCCCNC)CNC)NCC1CCCC1 | 10% | 4% | i | i | i | 7%
CCOC(=O)/C(=N\Nc1cccc(C(F)(F)F)c1)N1CCOCC1 | 12% | -2% | i | i | i | 0%
CCC(c1nnnn1-c1ccc2c(c1)OCCO2)N1CCN(c2ccccc2OC)CC1 (stereo not given) | -17% | ? | 7.3µM* | ? | i | -6%
CCCCCOc1ccc(C(=O)OC(C)C(=O)NCc2ccco2)cc1 (stereo not given) | -3% | 21µM* | ? | ? | i | ?
c1cnc(N2CCN(c3ncc4c(n3)CCNC4)CC2)nc1 | 11% | . | i | i | i | .
COC(CNC(=O)C1CCCN1C(=O)OCc1ccccc1)OC (stereo not given) | 12% | 3% | i | i | i | 15%
N#CC1=C(SCC(=O)NC2CCCCC2)NC(=O)CC1c1ccco1 (stereo not given) | 3% | 9% | i | 15µM* | i | 5%
CCc1ccccc1NC(=O)CN1C(=O)c2cccnc2Oc2ccc(Cl)cc21 | . | . | i | i | . | .
CC(C)C(=O)N(c1cc2sc(=O)oc2c2ccccc12)S(=O)(=O)c1cccs1 | -37% | ? | ? | i | i | 11µM*
C/C(=N\NC(=O)c1ccccc1O)c1ccc(NC(=O)Cc2ccccc2)cc1 | 17% | 0% | 16µM* | ? | i | -1%
CN(C)CCCN(C(=O)C1=COCCO1)c1nc2ccc(Br)cc2s1 | ? | 23µM* | ? | ? | ? | 21µM*

Compound activity deposited in PubChem BioAssay by National Center for Advancing Translational Sciences (NCATS).
